The values that follow come from PubChem BioAssay (NCI).

Each structure is given as a SMILES string. This is part of a sample that, as a whole, favours compounds with a hit. Of some 83,000 tested, about 20% had one in any assay.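 96-well plates, one dose, 48 hours. Percent growth reported; active if below 10.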 A number with no mark means an inactive call. Active and inactive are the calls of the source.

Some test systems named below: NCI-H23 lung; NCI-H322M lung; HOP-62 NSCLC; NCI-H460 lung; HOP-92 NSCLC; NCI-H522 lung; A549/ATCC NSCLC; 786-0 renal; COLO 205 colon; DU-145 prostate.
Common to all, as to test: NCI-60 one-dose screen, 48 h (100 = growth as untreated, 0 = no growth, -100 = all killed)
Details in all cases: 10 µM unless noted

For `CCC1=C[C@@H]2CN(C1)Cc1c([nH]c3ccccc13)[C@@](C(=O)OC)(c1cc3c(cc1OC)N(C)[C@H]1[C@@](O)(C(=O)OC)[C@H](OC(C)=O)[C@]4(CC)[C@@H]5C[C@@H]5CN5CC[C@]31[C@@H]54)C2`, the growth in the assay with NCI-H23 lung is 5.89% (active); in the assay with NCI-H322M lung, 49.3%; with HOP-62 NSCLC, 17.4%; in the assay on NCI-H460 lung, 0.48% (active); in the assay on HOP-92 NSCLC, 21.2%; with NCI-H522 lung it was -14.5% (active). In addition, the growth in the assay on A549/ATCC NSCLC is 13.9%; with 786-0 renal it was 11.2%; in the assay on COLO 205 colon, -86% (active); in the assay with DU-145 prostate, -17.9% (active).

Consider `CC(=O)c1ccc(Cc2ccc(C(C)=O)s2)s1`, for which the growth in the assay on NCI-H23 lung is 103%; in the assay with NCI-H322M lung, 92.1%; in the assay on HOP-62 NSCLC it was 104%; in the assay with NCI-H460 lung, 94.3%; with HOP-92 NSCLC, 102%; in the assay with NCI-H522 lung, 95.8%. Besides, the growth in the assay with A549/ATCC NSCLC was 105%; in the assay with 786-0 renal it was 102%; in the assay on COLO 205 colon, 119%; with DU-145 prostate it was 113%.

Take `COc1ccc(/C=C2/SC(=O)N(CC(=O)N3CCN(c4cc5c(cc4F)c(=O)c(C(=O)O)cn5C4CC4)CC3)C2=O)cc1`: the growth with NCI-H23 lung is 100%; in the assay with NCI-H322M lung, 99%; in the assay on HOP-62 NSCLC, 97.6%; in the assay with NCI-H460 lung it was 103%; in the assay with HOP-92 NSCLC, 113%; with NCI-H522 lung it was 87.1%. Moreover, the growth is 92.2% with A549/ATCC NSCLC, 97.3% with 786-0 renal, 108% in the assay with COLO 205 colon and 115% with DU-145 prostate.

As to `CCOC(=O)C1(Cc2ccccc2)CCN(Cc2cccc(OC)c2O)CC1`, the growth in the assay with NCI-H23 lung was 18.3%; in the assay on NCI-H322M lung, 20.3%; with HOP-62 NSCLC, 12.9%; in the assay with NCI-H460 lung, -13% (active); in the assay with HOP-92 NSCLC, 30.6%; in the assay with NCI-H522 lung, 17.1%. In addition, the growth with A549/ATCC NSCLC was 2.47% (active); with 786-0 renal, 6.33% (active); in the assay with COLO 205 colon, 10.2%; with DU-145 prostate, 10.8%.

Regarding `CCOC(=O)c1c2c(c(C)n1Cc1ccc(OC)cc1)-c1oncc1CC2`, the growth with NCI-H23 lung is 87.7%; in the assay with NCI-H322M lung, 78.5%; in the assay on HOP-62 NSCLC, 62%; in the assay with NCI-H460 lung, 99.1%; in the assay on HOP-92 NSCLC, 60.6%; with NCI-H522 lung, 99.3%. In addition, the growth with A549/ATCC NSCLC was 84.8%; in the assay on 786-0 renal, 79.6%; with COLO 205 colon, 137%; in the assay with DU-145 prostate, 96%.

`COc1ccc(CCN2C(=O)CCSC2=S)cc1`: the growth is 80% in the assay on NCI-H23 lung; 87.6% with NCI-H322M lung; 18.6% in the assay on HOP-62 NSCLC; 77% in the assay on NCI-H460 lung; 41.9% in the assay with HOP-92 NSCLC; 11.1% in the assay on NCI-H522 lung. Also, the growth with A549/ATCC NSCLC was 96.6%; with 786-0 renal it was 16.8%; in the assay on COLO 205 colon, 36.3%; with DU-145 prostate it was 13.8%.

Regarding `N#CC(C#N)=Cc1c(-c2ccccc2)[nH]c2ccccc12`, the growth in the assay on NCI-H23 lung was 41%; in the assay with NCI-H322M lung, 61%; with HOP-62 NSCLC, 35.6%; in the assay on NCI-H460 lung it was 16.9%; with HOP-92 NSCLC, 45.1%; in the assay on NCI-H522 lung it was 50.2%. For the same molecule, the growth with A549/ATCC NSCLC was 37.1%; in the assay with 786-0 renal, 40%; in the assay with COLO 205 colon, 20.4%; with DU-145 prostate it was 15.7%.

Turning to `Cc1ccc(OCCCCCCNCCO)c(C)c1`, the growth is 19.8% in the assay with NCI-H23 lung; 11.1% in the assay on NCI-H322M lung; 10.1% in the assay on HOP-62 NSCLC; -20.9% (active) with NCI-H460 lung; 12.8% with HOP-92 NSCLC; -8.65% (active) with NCI-H522 lung. In addition, the growth is 5.92% (active) in the assay on A549/ATCC NSCLC, 11.3% with 786-0 renal, 1.75% (active) in the assay on COLO 205 colon and 21.5% with DU-145 prostate.

For the molecule `CCCCCCCCCCOC(=O)c1ccccc1C(=O)OCCCC`, the growth in the assay on NCI-H23 lung was 107%; in the assay with NCI-H322M lung, 108%; in the assay with HOP-62 NSCLC, 107%; with NCI-H460 lung, 120%; in the assay on HOP-92 NSCLC it was 91.3%; with NCI-H522 lung, 91.2%. Besides, the growth is 111% in the assay on A549/ATCC NSCLC, 106% in the assay with 786-0 renal, 117% in the assay on COLO 205 colon and 114% in the assay on DU-145 prostate.

As for `O=C(Nc1ccc(Cl)cc1F)c1cc(F)ccc1O`, the growth in the assay on NCI-H23 lung is 1.46% (active); in the assay with NCI-H322M lung, 8.54% (active); with HOP-62 NSCLC, -0.133% (active); with NCI-H460 lung it was 4.1% (active); in the assay with HOP-92 NSCLC it was -7.2% (active); in the assay with NCI-H522 lung, -25.1% (active). In addition, the growth in the assay with A549/ATCC NSCLC was 7.57% (active); in the assay on 786-0 renal, 3.03% (active); in the assay with COLO 205 colon it was -1.76% (active); in the assay with DU-145 prostate, 16.3%.

Take `O=c1oc2ccc(Cl)cc2c(=O)n1-c1ccc(Cl)cc1F`: the growth was -4.79% (active) with NCI-H23 lung; 4.88% (active) with NCI-H322M lung; -6.42% (active) in the assay with HOP-62 NSCLC; 3.59% (active) in the assay with NCI-H460 lung; -12.9% (active) in the assay on HOP-92 NSCLC; -20.9% (active) in the assay with NCI-H522 lung. Further, the growth is 5.46% (active) in the assay on A549/ATCC NSCLC, 5.1% (active) with 786-0 renal, 6.93% (active) with COLO 205 colon and 15.3% in the assay on DU-145 prostate.

In the case of `COc1ccc(N(C)c2nc(N)nc3sc4c(c23)CCCC4)cc1`, the growth with NCI-H23 lung was 19.3%; with NCI-H322M lung, 52.6%; in the assay on HOP-62 NSCLC, 28.3%; in the assay on NCI-H460 lung it was 3.58% (active); with HOP-92 NSCLC, 36.5%; in the assay with NCI-H522 lung, -13.7% (active). Moreover, the growth was 15.4% in the assay with A549/ATCC NSCLC, 26.4% with 786-0 renal, -60.3% (active) in the assay on COLO 205 colon and 0.729% (active) in the assay on DU-145 prostate.

Consider `Nc1nc(N)c2c(n1)NC1(C=C(O)c3ccccc31)C1=C(N2)c2ccccc2C1=O` (stereo not given), for which the growth with NCI-H23 lung is 104%; with NCI-H322M lung, 123%; in the assay with HOP-62 NSCLC, 104%; in the assay with NCI-H460 lung, 105%; with HOP-92 NSCLC, 87%; in the assay with NCI-H522 lung it was 95.3%. Also, the growth was 110% in the assay on A549/ATCC NSCLC, 104% in the assay with 786-0 renal, 118% with COLO 205 colon and 98.7% in the assay on DU-145 prostate.

For the molecule `O=C(c1nc2ccccc2[nH]1)C1C(c2cccc([N+](=O)[O-])c2)C2CC3CCCCC3N2[C@@]12C(=O)Nc1cc(Cl)ccc12` (stereo not given in full), the growth in the assay on NCI-H23 lung was 37.3%; in the assay on NCI-H322M lung it was 42.2%; with HOP-62 NSCLC, 48.1%; in the assay on NCI-H460 lung, 9.08% (active); with HOP-92 NSCLC, 16.9%; with NCI-H522 lung, 52.4%. Also, the growth in the assay with A549/ATCC NSCLC is 17.8%; in the assay on 786-0 renal, 25.6%; with COLO 205 colon, 12.6%; in the assay with DU-145 prostate, 27%.
